About 8,800 targets were measured; listed, in parts, are those with a hit and a random draw of the rest. About 0.5% of all pairs of compound and target were hits.
Tests used:
Assay in all cases: log2 fold change, soluble protein after heating vs DMSO (PISA); higher = thermal stabilisation; K562 lysate, 10 uM; active = over 0.2 and 3.5 SD of the protein, either way, in both replicates (recomputed)
[1] = compound: C1=CC=C(C=C1)[C@H](COC2=CC3=C(C=C2)NC(=O)N3)NC(=O)C4=CC=CN(C4=O)CC5=CC(=C(C=C5)F)F
Summary of the method: (§1)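 Values give the log-two fold change in thermal stability against solvent controls, from duplicates. Crude K562 extract at 1 mg/mL protein, made by dounce homogenisation in PBS pH 7.4 with 1 mM MgCl2, was treated with 10 μM compound for 30 min. After 3 min heating across 48°C-58°C, aliquots were pooled, adjusted to 0.5% NP-40 at 4°C and centrifuged at 21,000xg for 90 min. The supernatant was measured by TMTpro 16plex LC-MS/MS with channel sums equalised.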

[2] = compound: CC1=C(SC2=C1C(=N[C@H](C3=NN=C(N32)C)CC(=O)N)C4=CC=C(C=C4)Cl)C
Summary of the method: as §1

[3] = compound: CC1=C2C(=CC=C1)N=C(N(C2=O)C3=CC=CC=C3C)CN4C=NC5=C(N=CN=C54)N
Summary of the method: as §1

[4] = compound: Cc1sc2c(c1C)C(c1ccc(Cl)cc1)=N[C@@H](CC(=O)OC(C)(C)C)c1nnc(C)n1-2
Summary of the method: as §1

[5] = compound: c1ccc([C@@H]2C[C@H]2NC2CCNCC2)cc1
Summary of the method: as §1

Measured: log2 fold change

MTMR6 (UniProt Q9Y217)
Sequence of UniProt Q9Y217 (Q9Y217 whole entry, looked up): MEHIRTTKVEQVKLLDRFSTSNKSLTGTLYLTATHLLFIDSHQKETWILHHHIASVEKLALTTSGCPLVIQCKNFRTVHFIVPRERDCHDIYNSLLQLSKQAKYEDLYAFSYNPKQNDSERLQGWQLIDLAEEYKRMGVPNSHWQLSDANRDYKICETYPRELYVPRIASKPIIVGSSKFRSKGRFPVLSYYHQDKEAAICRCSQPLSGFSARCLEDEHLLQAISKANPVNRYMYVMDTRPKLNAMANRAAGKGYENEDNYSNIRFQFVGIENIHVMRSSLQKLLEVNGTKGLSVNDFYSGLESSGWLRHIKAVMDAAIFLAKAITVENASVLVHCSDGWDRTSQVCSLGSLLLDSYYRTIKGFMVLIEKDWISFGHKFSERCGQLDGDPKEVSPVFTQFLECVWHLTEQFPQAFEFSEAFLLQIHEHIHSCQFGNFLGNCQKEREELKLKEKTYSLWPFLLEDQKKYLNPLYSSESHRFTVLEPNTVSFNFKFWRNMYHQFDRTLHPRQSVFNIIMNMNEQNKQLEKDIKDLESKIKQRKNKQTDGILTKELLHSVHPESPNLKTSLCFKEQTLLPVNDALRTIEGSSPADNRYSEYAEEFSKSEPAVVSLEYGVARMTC
inactive: [1] 0.015 | [2] 0.01 | [3] 0.006 | [4] -0.065 | [5] 0.062

MTOR (UniProt P42345)
inactive: [1] -0.022 | [2] 0.004 | [3] 0.013 | [4] 0.014 | [5] 0.029

ORC2 (UniProt Q13416)
Sequence of UniProt Q13416 (Q13416 whole entry, looked up): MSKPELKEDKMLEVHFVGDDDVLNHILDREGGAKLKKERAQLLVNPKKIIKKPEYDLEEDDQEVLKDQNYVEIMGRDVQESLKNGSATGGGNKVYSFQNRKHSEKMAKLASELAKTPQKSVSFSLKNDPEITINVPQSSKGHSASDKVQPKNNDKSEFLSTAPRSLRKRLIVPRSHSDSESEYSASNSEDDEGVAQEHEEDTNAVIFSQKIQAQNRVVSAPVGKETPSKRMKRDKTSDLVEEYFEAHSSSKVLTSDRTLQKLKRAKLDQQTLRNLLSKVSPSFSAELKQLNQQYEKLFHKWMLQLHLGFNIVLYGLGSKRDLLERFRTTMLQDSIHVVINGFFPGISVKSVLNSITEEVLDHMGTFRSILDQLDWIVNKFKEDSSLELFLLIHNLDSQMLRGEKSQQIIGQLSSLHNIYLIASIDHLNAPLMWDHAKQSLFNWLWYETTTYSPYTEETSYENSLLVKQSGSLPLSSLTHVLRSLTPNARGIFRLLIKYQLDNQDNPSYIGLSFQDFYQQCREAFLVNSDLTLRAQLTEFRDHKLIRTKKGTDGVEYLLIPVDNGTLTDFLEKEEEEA
inactive: [1] -0.052 | [2] -0.011 | [3] -0.012 | [4] 0.025 | [5] 0.044

NCKAP1L (UniProt P55160)
Sequence of UniProt P55160 (P55160 whole entry, looked up): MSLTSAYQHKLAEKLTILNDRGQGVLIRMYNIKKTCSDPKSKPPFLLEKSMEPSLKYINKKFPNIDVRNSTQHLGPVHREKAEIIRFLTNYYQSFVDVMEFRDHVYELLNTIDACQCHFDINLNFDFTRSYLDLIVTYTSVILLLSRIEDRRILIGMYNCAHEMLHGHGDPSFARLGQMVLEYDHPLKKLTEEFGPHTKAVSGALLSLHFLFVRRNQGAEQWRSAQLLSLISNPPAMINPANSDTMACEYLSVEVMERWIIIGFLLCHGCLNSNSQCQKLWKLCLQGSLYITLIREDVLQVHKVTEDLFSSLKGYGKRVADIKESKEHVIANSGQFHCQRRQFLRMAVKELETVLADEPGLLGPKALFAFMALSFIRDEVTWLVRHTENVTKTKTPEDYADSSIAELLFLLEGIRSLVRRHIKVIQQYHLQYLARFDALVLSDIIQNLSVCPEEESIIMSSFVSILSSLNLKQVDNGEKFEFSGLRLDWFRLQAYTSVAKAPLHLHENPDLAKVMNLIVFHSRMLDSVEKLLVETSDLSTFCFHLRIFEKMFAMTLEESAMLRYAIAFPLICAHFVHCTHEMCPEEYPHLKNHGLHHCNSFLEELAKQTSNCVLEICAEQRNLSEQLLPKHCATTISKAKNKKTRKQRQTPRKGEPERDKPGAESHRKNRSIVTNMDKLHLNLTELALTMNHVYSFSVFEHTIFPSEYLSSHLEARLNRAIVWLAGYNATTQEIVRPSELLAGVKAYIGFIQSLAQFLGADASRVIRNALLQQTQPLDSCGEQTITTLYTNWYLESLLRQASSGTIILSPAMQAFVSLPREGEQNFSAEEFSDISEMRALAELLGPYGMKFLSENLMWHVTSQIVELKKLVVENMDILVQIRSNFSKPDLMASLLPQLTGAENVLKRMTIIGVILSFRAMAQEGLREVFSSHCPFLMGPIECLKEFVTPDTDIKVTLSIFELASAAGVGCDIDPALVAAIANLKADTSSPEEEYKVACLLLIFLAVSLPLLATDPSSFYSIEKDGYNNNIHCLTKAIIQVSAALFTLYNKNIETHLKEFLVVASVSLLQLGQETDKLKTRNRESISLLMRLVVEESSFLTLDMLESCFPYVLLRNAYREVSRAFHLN
inactive: [1] -0.002 | [2] 0.021 | [3] -0.106 | [4] -0.061 | [5] 0.005

NUDT5 (UniProt Q9UKK9)
inactive: [1] 0.053 | [2] -0.126 | [3] -0.012 | [4] -0.097 | [5] -0.158

NFATC4 isoform 2 (UniProt Q14934)
Sequence of UniProt Q14934 (Q14934 whole entry, looked up): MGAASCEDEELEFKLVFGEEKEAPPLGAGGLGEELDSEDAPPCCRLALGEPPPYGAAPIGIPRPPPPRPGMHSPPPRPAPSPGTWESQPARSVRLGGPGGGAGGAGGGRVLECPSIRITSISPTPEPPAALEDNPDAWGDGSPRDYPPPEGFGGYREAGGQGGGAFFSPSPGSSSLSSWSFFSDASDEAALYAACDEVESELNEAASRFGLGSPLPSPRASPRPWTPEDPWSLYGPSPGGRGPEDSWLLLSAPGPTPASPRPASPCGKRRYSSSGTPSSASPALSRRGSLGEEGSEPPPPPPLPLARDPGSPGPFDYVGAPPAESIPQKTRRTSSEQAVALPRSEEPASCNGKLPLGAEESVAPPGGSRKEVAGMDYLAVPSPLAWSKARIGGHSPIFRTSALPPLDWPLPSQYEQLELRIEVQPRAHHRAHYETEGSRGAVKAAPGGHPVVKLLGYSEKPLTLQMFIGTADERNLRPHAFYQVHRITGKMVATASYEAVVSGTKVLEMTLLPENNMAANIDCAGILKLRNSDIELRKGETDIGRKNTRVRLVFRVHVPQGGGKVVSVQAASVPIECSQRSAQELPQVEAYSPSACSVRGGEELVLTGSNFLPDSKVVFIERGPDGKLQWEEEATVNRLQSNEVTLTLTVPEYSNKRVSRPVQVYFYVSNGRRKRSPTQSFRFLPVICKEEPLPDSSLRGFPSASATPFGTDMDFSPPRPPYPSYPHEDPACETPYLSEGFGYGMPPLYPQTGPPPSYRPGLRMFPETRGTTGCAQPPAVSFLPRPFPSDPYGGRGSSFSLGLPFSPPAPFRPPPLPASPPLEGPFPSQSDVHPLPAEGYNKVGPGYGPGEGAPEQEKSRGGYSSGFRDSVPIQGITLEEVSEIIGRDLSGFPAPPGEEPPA
inactive: [1] -0.077 | [2] 0.015 | [3] 0 | [4] -0.112 | [5] -0.197

PANK2 (UniProt Q9BZ23)
Sequence of UniProt Q9BZ23 (Q9BZ23 whole entry, looked up): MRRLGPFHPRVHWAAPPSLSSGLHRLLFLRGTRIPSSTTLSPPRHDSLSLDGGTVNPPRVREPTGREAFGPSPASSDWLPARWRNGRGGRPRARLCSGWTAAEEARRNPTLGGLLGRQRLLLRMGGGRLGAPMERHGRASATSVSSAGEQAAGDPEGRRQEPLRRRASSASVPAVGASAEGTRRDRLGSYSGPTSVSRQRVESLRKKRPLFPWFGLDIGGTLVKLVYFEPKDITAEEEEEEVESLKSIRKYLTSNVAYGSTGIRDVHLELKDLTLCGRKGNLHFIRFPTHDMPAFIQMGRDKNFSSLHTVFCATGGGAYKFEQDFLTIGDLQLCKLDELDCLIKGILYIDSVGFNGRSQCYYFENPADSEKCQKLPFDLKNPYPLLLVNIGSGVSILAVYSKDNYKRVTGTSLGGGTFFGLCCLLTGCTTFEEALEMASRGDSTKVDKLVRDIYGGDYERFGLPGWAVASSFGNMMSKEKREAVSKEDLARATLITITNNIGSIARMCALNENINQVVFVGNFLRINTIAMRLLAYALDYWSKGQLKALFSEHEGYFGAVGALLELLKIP
inactive: [1] 0.024 | [2] 0.081 | [3] -0.021 | [4] 0.019 | [5] -0.077

OSGEP (UniProt Q9NPF4)
Sequence of UniProt Q9NPF4 (Q9NPF4 whole entry, looked up): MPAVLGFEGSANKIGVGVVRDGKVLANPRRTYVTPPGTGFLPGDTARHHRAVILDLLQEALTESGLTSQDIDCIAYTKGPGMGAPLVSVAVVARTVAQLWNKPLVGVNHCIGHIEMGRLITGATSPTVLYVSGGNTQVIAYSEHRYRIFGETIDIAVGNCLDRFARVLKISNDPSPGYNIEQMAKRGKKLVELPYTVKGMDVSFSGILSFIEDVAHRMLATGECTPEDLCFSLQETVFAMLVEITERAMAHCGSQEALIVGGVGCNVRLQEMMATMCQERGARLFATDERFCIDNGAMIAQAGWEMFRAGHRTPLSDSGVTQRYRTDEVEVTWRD
inactive: [1] -0.007 | [2] 0.031 | [3] 0.036 | [4] 0.063 | [5] 0.011

NCAPH (UniProt Q15003)
Sequence of UniProt Q15003 (Q15003 whole entry, looked up): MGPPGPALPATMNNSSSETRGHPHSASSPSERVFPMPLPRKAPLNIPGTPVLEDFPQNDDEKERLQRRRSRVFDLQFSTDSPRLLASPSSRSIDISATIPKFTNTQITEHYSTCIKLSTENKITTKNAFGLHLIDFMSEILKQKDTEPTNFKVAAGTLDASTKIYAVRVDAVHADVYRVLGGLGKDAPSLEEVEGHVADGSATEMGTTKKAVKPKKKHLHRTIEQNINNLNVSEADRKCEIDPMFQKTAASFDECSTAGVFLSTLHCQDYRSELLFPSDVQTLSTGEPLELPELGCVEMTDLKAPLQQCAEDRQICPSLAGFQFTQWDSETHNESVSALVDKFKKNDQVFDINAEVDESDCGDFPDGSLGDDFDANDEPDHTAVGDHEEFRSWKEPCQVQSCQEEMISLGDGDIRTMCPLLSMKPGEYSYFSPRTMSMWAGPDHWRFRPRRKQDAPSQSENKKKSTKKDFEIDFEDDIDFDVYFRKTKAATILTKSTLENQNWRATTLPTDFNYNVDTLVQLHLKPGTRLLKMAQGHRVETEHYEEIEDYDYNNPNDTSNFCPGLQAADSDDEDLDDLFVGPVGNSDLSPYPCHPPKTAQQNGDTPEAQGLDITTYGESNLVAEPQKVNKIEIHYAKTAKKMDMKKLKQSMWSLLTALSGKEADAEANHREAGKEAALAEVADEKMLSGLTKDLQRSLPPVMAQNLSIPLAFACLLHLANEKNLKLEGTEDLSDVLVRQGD
inactive: [1] -0.025 | [2] 0.015 | [3] 0.021 | [4] -0.023 | [5] 0.024

— the supplement of paper PMC10849652
